Laboratory results published in ChEMBL document CHEMBL2218924, “A broad activity screen in support of a chemogenomic map for kinase signalling research and drug discovery” (Biochem J, 2013).

Columns and labels:
[1] = target: Insulin receptor (Homo sapiens) (UniProt P06213); settings: at 10 µM
[2] = target: Insulin receptor (Homo sapiens) (UniProt P06213); settings: at 1 µM
[3] = target: Insulin receptor (Homo sapiens) (UniProt P06213); settings: at 10 µM; remark: listed apart in the source
[4] = target: Interleukin-1 receptor-associated kinase 1 (Homo sapiens) (UniProt P51617); settings: at 1 µM
[5] = target: Interleukin-1 receptor-associated kinase 1 (Homo sapiens) (UniProt P51617); settings: at 10 µM
[6] = target: T1, Interleukin-1 receptor-associated kinase 4 (Homo sapiens) (UniProt Q9NWZ3); settings: at 1 µM
T1 sequence (whole entry): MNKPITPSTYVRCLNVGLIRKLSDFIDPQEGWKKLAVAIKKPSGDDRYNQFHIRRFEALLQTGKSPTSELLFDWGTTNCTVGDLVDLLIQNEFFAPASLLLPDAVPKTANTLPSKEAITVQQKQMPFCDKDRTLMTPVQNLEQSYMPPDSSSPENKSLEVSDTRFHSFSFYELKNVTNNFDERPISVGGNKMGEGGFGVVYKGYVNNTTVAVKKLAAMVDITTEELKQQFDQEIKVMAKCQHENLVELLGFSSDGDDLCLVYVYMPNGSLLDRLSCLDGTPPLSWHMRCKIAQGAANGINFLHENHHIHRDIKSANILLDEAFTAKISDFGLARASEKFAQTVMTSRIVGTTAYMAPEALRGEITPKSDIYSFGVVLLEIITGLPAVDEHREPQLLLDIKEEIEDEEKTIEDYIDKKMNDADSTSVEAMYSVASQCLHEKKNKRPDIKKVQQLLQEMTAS

[7] = target: T1, Interleukin-1 receptor-associated kinase 4 (Homo sapiens); settings: at 10 µM
[8] = target: T2, Tyrosine-protein kinase JAK3 (Homo sapiens) (UniProt P52333); settings: at 10 µM
T2 sequence (whole entry): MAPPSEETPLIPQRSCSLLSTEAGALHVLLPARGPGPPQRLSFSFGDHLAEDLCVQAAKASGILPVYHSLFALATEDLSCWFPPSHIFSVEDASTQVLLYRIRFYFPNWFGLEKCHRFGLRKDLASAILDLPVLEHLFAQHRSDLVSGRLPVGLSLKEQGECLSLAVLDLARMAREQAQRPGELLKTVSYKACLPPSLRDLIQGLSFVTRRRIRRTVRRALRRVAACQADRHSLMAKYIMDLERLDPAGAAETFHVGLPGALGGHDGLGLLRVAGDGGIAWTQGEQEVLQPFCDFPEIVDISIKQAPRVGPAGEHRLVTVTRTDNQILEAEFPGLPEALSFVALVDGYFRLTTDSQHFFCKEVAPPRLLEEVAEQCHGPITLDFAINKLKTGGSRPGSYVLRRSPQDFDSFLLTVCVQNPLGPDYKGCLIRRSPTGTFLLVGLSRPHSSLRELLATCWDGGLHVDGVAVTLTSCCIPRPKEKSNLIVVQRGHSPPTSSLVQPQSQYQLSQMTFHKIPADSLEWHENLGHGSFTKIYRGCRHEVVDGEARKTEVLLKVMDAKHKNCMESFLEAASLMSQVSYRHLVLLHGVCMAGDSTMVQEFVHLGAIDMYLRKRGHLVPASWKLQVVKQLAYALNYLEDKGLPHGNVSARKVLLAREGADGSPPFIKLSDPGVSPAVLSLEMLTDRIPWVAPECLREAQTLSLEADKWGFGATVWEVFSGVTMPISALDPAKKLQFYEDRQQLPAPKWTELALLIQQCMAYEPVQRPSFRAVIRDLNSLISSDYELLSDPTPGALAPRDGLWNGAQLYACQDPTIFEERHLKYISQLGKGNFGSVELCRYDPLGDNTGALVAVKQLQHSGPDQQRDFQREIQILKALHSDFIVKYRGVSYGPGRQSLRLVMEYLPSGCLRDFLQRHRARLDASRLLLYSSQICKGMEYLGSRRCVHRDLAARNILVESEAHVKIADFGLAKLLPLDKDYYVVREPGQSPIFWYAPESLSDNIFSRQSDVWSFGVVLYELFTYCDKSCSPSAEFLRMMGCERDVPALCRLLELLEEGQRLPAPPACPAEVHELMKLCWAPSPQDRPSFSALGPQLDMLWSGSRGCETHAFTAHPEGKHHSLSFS

[9] = target: Mitogen-activated protein kinase 10 (Homo sapiens) (UniProt P53779); settings: at 1 µM
[10] = target: Insulin receptor-related protein (Homo sapiens) (UniProt P14616); settings: at 1 µM
[11] = target: Insulin receptor-related protein (Homo sapiens) (UniProt P14616); settings: at 10 µM
[12] = target: T3, Tyrosine-protein kinase ITK/TSK (Homo sapiens) (UniProt Q08881); settings: at 1 µM
T3 sequence (whole entry): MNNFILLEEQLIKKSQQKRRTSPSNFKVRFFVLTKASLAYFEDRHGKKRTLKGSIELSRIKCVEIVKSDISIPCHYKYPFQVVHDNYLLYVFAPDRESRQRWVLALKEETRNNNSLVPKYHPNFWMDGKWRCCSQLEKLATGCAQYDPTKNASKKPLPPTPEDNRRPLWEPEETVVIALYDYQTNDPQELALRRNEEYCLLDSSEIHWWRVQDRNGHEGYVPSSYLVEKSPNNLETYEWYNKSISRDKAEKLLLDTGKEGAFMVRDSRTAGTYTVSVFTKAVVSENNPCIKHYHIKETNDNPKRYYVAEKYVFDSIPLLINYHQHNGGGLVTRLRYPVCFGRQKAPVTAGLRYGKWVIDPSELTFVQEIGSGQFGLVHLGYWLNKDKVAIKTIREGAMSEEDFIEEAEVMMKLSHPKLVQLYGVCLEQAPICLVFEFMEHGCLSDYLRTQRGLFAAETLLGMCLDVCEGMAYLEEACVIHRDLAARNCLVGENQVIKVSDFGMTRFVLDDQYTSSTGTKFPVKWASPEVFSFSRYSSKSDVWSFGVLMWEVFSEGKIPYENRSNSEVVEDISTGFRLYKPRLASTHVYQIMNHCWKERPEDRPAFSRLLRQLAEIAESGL

[13] = target: T3, Tyrosine-protein kinase ITK/TSK (Homo sapiens); settings: at 10 µM
[14] = target: Tyrosine-protein kinase JAK2 (Homo sapiens) (UniProt O60674); settings: at 1 µM
[15] = target: Tyrosine-protein kinase JAK2 (Homo sapiens) (UniProt O60674); settings: at 10 µM
[16] = target: T2, Tyrosine-protein kinase JAK3 (Homo sapiens); settings: at 1 µM
[17] = target: Mitogen-activated protein kinase 8 (Homo sapiens) (UniProt P45983); settings: at 1 µM
[18] = target: Mitogen-activated protein kinase 8 (Homo sapiens) (UniProt P45983); settings: at 10 µM
[19] = target: Mitogen-activated protein kinase 9 (Homo sapiens) (UniProt P45984); settings: at 1 µM
[20] = target: Mitogen-activated protein kinase 9 (Homo sapiens) (UniProt P45984); settings: at 10 µM

Chain of Mitogen-activated protein kinase 8 (Homo sapiens) (P45983 whole entry): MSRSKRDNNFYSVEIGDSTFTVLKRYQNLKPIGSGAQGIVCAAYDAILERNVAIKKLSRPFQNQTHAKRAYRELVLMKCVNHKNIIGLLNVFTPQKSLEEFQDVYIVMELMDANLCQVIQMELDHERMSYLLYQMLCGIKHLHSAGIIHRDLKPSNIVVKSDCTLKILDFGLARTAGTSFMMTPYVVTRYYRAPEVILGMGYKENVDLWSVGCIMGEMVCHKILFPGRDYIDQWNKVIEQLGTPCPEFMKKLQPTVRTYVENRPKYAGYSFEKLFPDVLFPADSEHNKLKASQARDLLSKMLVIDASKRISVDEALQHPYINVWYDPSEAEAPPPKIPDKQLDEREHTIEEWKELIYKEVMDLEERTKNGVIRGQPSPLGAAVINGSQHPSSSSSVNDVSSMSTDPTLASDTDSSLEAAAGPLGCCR
Chain of Tyrosine-protein kinase JAK2 (Homo sapiens) (O60674 whole entry): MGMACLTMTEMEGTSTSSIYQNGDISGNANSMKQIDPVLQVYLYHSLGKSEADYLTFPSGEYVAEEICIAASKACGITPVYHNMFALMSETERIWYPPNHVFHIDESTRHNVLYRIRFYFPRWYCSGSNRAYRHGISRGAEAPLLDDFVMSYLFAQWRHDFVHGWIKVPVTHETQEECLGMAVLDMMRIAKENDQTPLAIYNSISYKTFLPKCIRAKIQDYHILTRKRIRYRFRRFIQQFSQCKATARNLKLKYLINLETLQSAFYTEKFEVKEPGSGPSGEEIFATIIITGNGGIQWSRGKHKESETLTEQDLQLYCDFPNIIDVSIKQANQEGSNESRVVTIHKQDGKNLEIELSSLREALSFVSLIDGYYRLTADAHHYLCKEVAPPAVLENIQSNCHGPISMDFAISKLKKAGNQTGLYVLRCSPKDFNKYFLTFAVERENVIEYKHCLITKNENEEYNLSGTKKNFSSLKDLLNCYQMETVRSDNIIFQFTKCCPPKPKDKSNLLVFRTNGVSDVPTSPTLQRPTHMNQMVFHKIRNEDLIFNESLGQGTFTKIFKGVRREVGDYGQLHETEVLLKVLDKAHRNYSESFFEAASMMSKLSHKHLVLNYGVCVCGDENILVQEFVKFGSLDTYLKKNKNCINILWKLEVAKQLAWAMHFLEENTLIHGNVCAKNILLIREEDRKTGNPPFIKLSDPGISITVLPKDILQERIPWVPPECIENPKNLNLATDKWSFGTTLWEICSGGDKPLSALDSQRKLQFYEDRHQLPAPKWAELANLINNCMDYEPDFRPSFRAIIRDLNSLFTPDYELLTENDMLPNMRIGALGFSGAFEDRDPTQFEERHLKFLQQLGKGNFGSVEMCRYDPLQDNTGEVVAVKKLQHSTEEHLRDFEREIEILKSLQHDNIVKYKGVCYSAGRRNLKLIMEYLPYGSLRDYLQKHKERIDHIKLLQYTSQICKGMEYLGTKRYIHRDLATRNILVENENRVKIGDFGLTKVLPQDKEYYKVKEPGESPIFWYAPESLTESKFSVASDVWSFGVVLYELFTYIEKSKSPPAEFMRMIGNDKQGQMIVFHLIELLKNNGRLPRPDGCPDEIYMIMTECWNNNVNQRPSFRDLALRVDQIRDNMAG
Chain of Insulin receptor-related protein (Homo sapiens) (P14616 27-742 limits assumed): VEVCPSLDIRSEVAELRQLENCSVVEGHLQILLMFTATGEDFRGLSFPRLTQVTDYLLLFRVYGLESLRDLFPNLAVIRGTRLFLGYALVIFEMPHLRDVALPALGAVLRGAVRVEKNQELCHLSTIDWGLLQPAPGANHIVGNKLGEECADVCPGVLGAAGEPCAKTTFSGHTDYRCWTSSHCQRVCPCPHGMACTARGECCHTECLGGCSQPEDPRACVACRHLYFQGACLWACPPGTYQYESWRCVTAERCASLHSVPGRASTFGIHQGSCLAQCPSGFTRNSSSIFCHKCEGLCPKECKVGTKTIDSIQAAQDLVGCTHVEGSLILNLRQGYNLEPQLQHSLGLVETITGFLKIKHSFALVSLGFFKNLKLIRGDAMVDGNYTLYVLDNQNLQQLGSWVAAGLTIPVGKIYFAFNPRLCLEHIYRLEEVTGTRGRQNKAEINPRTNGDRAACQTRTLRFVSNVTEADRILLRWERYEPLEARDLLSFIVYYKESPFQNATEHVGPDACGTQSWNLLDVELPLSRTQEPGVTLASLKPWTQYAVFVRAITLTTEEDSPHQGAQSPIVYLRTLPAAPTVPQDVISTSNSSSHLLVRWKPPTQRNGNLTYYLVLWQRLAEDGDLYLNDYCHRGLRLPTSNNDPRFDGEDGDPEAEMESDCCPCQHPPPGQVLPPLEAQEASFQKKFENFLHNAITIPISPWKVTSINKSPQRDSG
Chain of Insulin receptor-related protein (Homo sapiens) (P14616 747-1297 limits assumed): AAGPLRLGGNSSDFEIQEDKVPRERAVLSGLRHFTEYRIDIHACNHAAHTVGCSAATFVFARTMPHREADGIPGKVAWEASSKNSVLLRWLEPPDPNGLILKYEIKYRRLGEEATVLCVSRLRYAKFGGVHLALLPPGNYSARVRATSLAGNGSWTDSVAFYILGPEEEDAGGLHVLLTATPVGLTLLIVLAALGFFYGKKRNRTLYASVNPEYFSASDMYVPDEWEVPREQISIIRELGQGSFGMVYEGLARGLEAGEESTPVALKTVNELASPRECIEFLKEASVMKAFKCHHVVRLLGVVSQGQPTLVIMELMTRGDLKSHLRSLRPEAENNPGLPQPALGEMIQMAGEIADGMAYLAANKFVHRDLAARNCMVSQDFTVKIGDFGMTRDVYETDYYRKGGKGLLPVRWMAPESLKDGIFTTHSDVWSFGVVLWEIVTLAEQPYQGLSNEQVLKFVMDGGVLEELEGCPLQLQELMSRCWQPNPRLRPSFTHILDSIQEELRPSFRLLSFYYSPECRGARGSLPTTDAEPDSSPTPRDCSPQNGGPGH
Chain of Mitogen-activated protein kinase 9 (Homo sapiens) (P45984 whole entry, looked up): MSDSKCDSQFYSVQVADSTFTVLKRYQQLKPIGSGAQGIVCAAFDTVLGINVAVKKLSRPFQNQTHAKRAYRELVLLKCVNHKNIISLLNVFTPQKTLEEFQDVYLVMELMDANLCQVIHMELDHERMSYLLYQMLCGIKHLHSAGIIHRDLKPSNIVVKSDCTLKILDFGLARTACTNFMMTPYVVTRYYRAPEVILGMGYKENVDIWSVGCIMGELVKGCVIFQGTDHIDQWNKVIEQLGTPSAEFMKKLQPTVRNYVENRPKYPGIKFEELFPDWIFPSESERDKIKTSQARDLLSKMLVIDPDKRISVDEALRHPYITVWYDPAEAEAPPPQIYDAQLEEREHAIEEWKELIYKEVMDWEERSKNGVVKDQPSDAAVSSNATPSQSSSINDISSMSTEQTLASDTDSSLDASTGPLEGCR
Chain of Mitogen-activated protein kinase 10 (Homo sapiens) (P53779 whole entry): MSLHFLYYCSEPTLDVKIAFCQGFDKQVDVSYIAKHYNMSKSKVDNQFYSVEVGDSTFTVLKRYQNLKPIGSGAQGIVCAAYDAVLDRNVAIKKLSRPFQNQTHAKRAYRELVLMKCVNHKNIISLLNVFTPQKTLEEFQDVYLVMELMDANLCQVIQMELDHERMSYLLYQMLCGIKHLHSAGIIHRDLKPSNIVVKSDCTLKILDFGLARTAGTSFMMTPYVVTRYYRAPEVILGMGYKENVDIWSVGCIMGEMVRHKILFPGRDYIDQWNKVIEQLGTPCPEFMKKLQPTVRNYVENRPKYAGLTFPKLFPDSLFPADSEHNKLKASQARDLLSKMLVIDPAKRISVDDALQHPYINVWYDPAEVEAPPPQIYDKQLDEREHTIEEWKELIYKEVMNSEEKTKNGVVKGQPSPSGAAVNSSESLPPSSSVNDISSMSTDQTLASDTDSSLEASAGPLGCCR
Chain of Interleukin-1 receptor-associated kinase 1 (Homo sapiens) (P51617 whole entry, looked up): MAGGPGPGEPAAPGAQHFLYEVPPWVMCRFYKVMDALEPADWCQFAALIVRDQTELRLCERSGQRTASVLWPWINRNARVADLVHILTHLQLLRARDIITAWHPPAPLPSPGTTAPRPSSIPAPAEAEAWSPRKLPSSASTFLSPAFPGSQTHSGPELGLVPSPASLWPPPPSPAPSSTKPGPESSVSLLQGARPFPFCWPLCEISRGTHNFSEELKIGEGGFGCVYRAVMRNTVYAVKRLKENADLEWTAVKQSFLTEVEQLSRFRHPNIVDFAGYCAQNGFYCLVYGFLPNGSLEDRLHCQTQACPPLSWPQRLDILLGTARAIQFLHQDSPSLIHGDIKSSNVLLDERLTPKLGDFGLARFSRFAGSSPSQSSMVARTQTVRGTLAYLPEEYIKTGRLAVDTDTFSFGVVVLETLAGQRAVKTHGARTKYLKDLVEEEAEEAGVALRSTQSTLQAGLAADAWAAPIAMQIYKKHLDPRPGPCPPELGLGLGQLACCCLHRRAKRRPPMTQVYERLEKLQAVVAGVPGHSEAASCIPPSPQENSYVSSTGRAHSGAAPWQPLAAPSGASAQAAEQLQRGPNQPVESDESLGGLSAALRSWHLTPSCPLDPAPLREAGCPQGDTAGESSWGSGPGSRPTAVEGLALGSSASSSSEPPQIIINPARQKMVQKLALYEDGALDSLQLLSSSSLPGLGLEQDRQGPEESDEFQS

Row | Compound | residual activity [1] [%] | residual activity [2] [%] | residual activity [3] [%] | residual activity [4] [%] | residual activity [5] [%] | residual activity [6] [%] | residual activity [7] [%] | residual activity [8] [%] | residual activity [9] [%] | residual activity [10] [%] | residual activity [11] [%] | residual activity [12] [%] | residual activity [13] [%] | residual activity [14] [%] | residual activity [15] [%] | residual activity [16] [%] | residual activity [17] [%] | residual activity [18] [%] | residual activity [19] [%] | residual activity [20] [%]
1 | CC(C)[C@H](CO)Nc1nc(Nc2cc(N)cc(Cl)c2)c2ncn(C(C)C)c2n1 | 50 | 55 | 6 | 94 | 49 | 39 | 7 | 87 | 82 | – | – | – | – | – | – | – | – | – | – | –
2 | CCOC(=O)c1c(C)[nH]c(/C=C2\C(=O)Nc3ccccc32)c1C | 96 | 84 | 93 | 94 | 99 | 97 | 49 | – | – | 93 | 81 | 79 | 99 | 92 | 100 | – | – | – | – | –
3 | CC(C)(C)n1nc(Cc2cccc3ccccc23)c2c(N)ncnc21 | 65 | 95 | 63 | 90 | 77 | 105 | 81 | 100 | 28 | 124 | 78 | 107 | 106 | 101 | 121 | 99 | 108 | 78 | 108 | 78
4 | O=C1C(Cl)=C(N2C(=O)CCC2=O)C(=O)c2ccccc21 | 87 | 89 | 93 | 85 | – | 75 | 83 | 89 | 88 | – | – | – | – | – | – | 100 | 96 | 86 | 89 | 102
5 | O=C1Cc2c([nH]c3ccc(Br)cc23)-c2ccccc2N1 | – | 93 | 81 | 94 | 68 | 81 | 36 | 71 | – | – | 82 | 83 | – | 100 | 71 | – | 95 | 88 | 87 | 97
6 | Cn1sc(=O)n(Cc2ccccc2)c1=O | 82 | 96 | 93 | – | – | 74 | 76 | – | 75 | – | – | 97 | 83 | 91 | 98 | – | 89 | 88 | 91 | 93
7 | Nc1ncnc2c1c(-c1ccc(Oc3ccccc3)cc1)cn2C1CCCC1 | 109 | 90 | 50 | 83 | 74 | 94 | – | 65 | 77 | 114 | 15 | 58 | 4 | 96 | 124 | 91 | 100 | 64 | 104 | 92
8 | CSc1nc(-c2ccc(F)cc2)c(-c2ccnc(NC(C)c3ccccc3)c2)[nH]1 (centres undefined) | 93 | 102 | 98 | – | – | 23 | 13 | – | 4 | – | 73 | 70 | 53 | – | – | – | 90 | 32 | 39 | -6
9 | NCCNc1ncc(C(N)=O)c(Nc2cccc(C(F)(F)F)c2)n1 | 77 | 74 | 34 | – | – | – | 51 | 106 | 79 | 142 | 55 | – | – | – | – | 116 | – | – | 103 | 76
10 | N#C/C(=C1/Nc2ccccc2S1)c1ccnc(NCCc2cccnc2)n1 | 137 | 98 | 83 | 80 | 70 | 80 | 31 | 48 | – | 132 | 63 | – | – | – | – | 95 | 67 | 55 | – | –
11 | O=C1NC(=O)c2c1c1c3ccccc3[nH]c1n1cncc21 | 15 | 31 | 19 | 76 | 66 | 61 | 56 | 58 | 25 | 5 | 3 | 85 | 44 | 97 | 93 | 83 | 89 | 75 | 67 | 49
12 | O=C(CCCc1ccc(-c2ccccc2F)cc1)Nc1ccc(O)cc1 | 102 | 97 | 97 | 78 | – | 93 | 82 | 104 | 109 | 88 | 98 | 90 | 98 | 108 | 111 | 104 | 99 | 98 | 93 | 99
